The text below walks through data of PubChem BioAssay (Tox21).

The target of assay [1] is Thyrotropin-releasing hormone receptor (Homo sapiens) (UniProt P34981). The assay is described as follows: qHTS assay to identify small molecule agonists of the thyrotropin-releasing hormone receptor (TRHR) signaling pathway (AID 1346891; calls by dose curve;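 further: HEK293 cells expressing TRHR with calcium dye readout; series mostly up to about 58 µM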). In a few lines:
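HEK293/TRHR cells, 1500 per well, 18 h 37 °C; Ca dye 2 h 37 °C; pin-tool compound addition (agonist mode); kinetic fluorescence 3 min, 1 s reads; 15 concentrations, triplicate.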
(In general: Quantitative high-throughput screening tests each substance at several concentrations.)

Assay [2] can be described thus: Human pregnane X receptor (PXR) small molecule agonists, qHTS cell viability counter screen (AID 1346977). Further: nearly all actives have a fitted effect of over 50% in size. Further: potency means the concentration at half of the fitted maximal effect. In a few lines: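 Fluorescence read-out (CellTiter-Fluor) of viability in PXR-Luc HepG2 cells, multiplexed with the luciferase agonist read. Compounds in DMSO added after 5hr plating; 24hr total exposure at 37C, 5% CO2.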
The nature of assay [3]: Caspase-3/7 induction in HepG2 cells by small molecules, qHTS assay (AID 1346978). Further: nearly all actives have a fitted effect of over 15% in size. The method, boiled down: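 Wild-type HepG2 cells, 2,000/well, settled 5 hr at 37 C and 5% CO2, then compound-treated for 17 hr; caspase-3/7 activity read by luminescent Caspase-Glo 3/7 after 30 min at room temperature.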
The nature of assay [4]: Caspase-3/7 induction in CHO-K1 cells by small molecules, qHTS cell viability counter screen (AID 1346979). Further: nearly all actives have a fitted effect of over 35% in size. In a few lines: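 CHO-K1 wt, 1,500 cells/well; 5hr pre-incubation 37C/5% CO2; compound pin transfer (DMSO); 16hr exposure; CellTiter-Fluor added, 1hr, fluorescence read.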
Assay [5] in a line: Caspase-3/7 induction in CHO-K1 cells by small molecules, qHTS assay (AID 1346980). Further: nearly all actives have a fitted effect of over 15% in size. The method, boiled down: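 Wild-type CHO-K1 cells exposed to compounds for 17hr at 37 C, 5% CO2. Caspase-3/7 activity then measured by Caspase-Glo 3/7 luminescence after 30min at room temperature.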
Assay [6] in a line: Caspase-3/7 induction in HepG2 cells by small molecules, qHTS cell viability counter screen (AID 1346981). Further: series mostly up to about 92 µM; nearly all actives have a fitted effect of over 30% in size. In a few lines: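 Steps: seed 2,000 HepG2 cells per well; incubate 5 hr at 37 C; pin-add compounds in DMSO; incubate 16 hr; add CellTiter-Fluor; after 1 hr at 37 C and 5% CO2, read fluorescence.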
Assay [7] addresses Cytochrome P450 2D6 (Homo sapiens) (UniProt P10635). The assay is described as follows: Cytochrome P450 Family 2 Subfamily D Member 6 (CYP2D6) small molecule antagonists: luciferase reporter qHTS assay (AID 1671196). Further: nearly all actives have a fitted effect of over 50% in size. Further: potency means the concentration at half of the fitted maximal effect. The method, boiled down:
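P450-Glo format: CYP2D6 converts a proluciferin substrate to luciferin in an NADPH-driven reaction lasting 1 h at room temperature. Light output, proportional to CYP2D6 activity, reflects interference by test chemicals.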
Background: In a reporter assay the amount or activity of a reporter protein is the signal.

The target in assay [8] is Cytochrome P450 2C19 (Homo sapiens) (UniProt P33261). The assay is described as follows: Cytochrome P450 Family 2 Subfamily C Member 19 (CYP2C19) small molecule antagonists: luciferase reporter qHTS assay (AID 1671197). Further: nearly all actives have a fitted effect of over 65% in size. Further: potency means the concentration at half of the fitted maximal effect. The method, boiled down: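 Inhibition of CYP2C19 was scored from loss of luminescence in a P450-Glo proluciferin substrate assay, NADPH-started and run 1 h at 37C, with ketoconazole as positive control.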

In assay [9] the target is Cytochrome P450 1A2 (Homo sapiens) (UniProt P05177). As to the kind of experiment: Cytochrome P450 Family 1 Subfamily A Member 2 (CYP1A2) small molecule antagonists: luciferase reporter qHTS assay (AID 1671199). Further: nearly all actives have a fitted effect of over 50% in size. Further: potency means the concentration at half of the fitted maximal effect. The method, boiled down: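 Inhibition of CYP1A2 conversion of proluciferin to luciferin, detected by luminescence. Reaction run 1 h at room temperature with NADPH regeneration after brief compound preincubation.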

In assay [10] the target is Voltage-gated inwardly rectifying potassium channel KCNH2 (Homo sapiens) (UniProt Q12809). As to the kind of experiment: Human Ether-a-go-go-Related Gene (hERG) channel small molecule antagonists: fluorescence cell-based qHTS assay (AID 1671200).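 Further: hERG-expressing U2OS cells given a thallium stimulus after FluxOR II dye loading; series mostly up to about 77 µM; nearly all actives have a fitted effect of over 50% in size.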 In a few lines: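 Read-out: thallium influx as a surrogate for potassium, tracked as fluorescence (480 nm ex/540 nm em) every second for 2 min after Stimulus Buffer addition in dye-loaded hERG-U2OS cells.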
Background: Block of hERG is tested as a sign of cardiac risk.

Assay [11] concerns the target Cytochrome P450 3A4 (Homo sapiens) (UniProt P08684). The assay is described as follows: Cytochrome P450 Family 3 Subfamily A Member 4 (CYP3A4) small molecule antagonists: luciferase reporter qHTS assay (AID 1671201). Further: nearly all actives have a fitted effect of over 50% in size. Further: potency means the concentration at half of the fitted maximal effect. In a few lines: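 Luminescent readout (RLU) proportional to CYP3A4 activity, from luciferin generated off a proluciferin substrate. Enzyme–substrate mix plus compound 10 min at room temp, NADPH regeneration 1 h, detection reagent 20 min.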

Assay [12] deals with Nuclear receptor subfamily 1 group I member 2 (Homo sapiens) (UniProt O75469). The assay is described as follows: Human pregnane X receptor (PXR) small molecule agonists, qHTS assay (AID 1346982). Further: nearly all actives have a fitted effect of over 35% in size. Further: potency means the concentration at half of the fitted maximal effect. The method, boiled down: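 Agonist mode qHTS: PXR-Luc HepG2 cells plated 5 hr before DMSO-dissolved compounds were pinned in, cultured 24 hr at 37 C, 5% CO2; ONE-Glo luminescence readout.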

The target in assay [13] is Cytochrome P450 2C9 (Homo sapiens) (UniProt P11712). As to the kind of experiment: Cytochrome P450 Family 2 Subfamily C Member 9 (CYP2C9) small molecule antagonists: luciferase reporter qHTS assay (AID 1671198). Further: nearly all actives have a fitted effect of over 50% in size. Further: potency means the concentration at half of the fitted maximal effect. The method, boiled down: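 P450-Glo proluciferin substrate with CYP2C9 enzyme; 10 min RT preincubation, then NADPH regeneration 1 h at 37C; luciferin detection reagent 20 min RT, luminescence in relative luminescence units.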

Assay [14] addresses Nuclear receptor subfamily 1 group I member 2 (Rattus norvegicus) (UniProt Q9R1A7). The assay is described as follows: Rat pregnane X receptor (rPXR) activation by small molecules, qHTS assay (AID 1346983). Further: nearly all actives have a fitted effect of over 20% in size. The conditions noted are these: rPXR luciferase reporter cells, One-Glo luminescence, 24 h; max activation: active compounds read high. The method, boiled down:
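Cell-based rPXR activation assay: rPXR cells, 2,000 per well, rested 5hr at 37 C, then exposed to compounds in DMSO for 24 hr at 37 C. Luciferase activity read by One-Glo luminescence after 30 min at room temperature.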

Assay [15] addresses Nuclear receptor subfamily 1 group I member 2 (Homo sapiens) (UniProt O75469). The assay is described as follows: Human pregnane X receptor (PXR) activation by small molecules, qHTS assay (AID 1346985). Further: nearly all actives have a fitted effect of over 40% in size. The method, boiled down:
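DPX-2 cells (HepG2 co-transfected with a PXR response element and a CYP3A4-promoter luciferase construct) were seeded at 2,000 per well, rested 5 hr at 37C, then exposed to DMSO-dissolved compounds for 24 hr. Activation was read as luciferase luminescence.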

A number with no mark means an inactive call. Results filed as inconclusive are left out. The source made the active and inactive calls. Unless noted, the call rests on the fitted dose curve; in most records, active means well fitted curve in the direction sought with a large enough effect in the repeat runs; inconclusive means weak or mixed curves; inactive means no such curve, though single readings can be large; an effect the other way counts as inactive or inconclusive.
On the % scale 0 is the no-effect control and ±100 the full control effect.

Chain of Cytochrome P450 1A2 (Homo sapiens) (P05177 whole entry, looked up): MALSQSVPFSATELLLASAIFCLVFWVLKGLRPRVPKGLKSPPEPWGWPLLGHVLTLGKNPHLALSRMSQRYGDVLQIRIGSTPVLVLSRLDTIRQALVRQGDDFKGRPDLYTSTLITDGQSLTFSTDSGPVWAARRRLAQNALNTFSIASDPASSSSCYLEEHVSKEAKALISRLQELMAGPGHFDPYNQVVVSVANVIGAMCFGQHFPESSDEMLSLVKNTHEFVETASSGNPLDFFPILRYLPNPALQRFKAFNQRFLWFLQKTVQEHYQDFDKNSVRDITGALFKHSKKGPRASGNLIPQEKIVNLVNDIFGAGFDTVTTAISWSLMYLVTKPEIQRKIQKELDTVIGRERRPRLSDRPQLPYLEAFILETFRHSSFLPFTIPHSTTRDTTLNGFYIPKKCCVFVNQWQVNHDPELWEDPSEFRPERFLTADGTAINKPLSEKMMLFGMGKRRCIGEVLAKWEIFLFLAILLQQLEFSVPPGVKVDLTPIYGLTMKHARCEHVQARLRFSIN
Chain of Nuclear receptor subfamily 1 group I member 2 (Rattus norvegicus) (Q9R1A7 whole entry, looked up): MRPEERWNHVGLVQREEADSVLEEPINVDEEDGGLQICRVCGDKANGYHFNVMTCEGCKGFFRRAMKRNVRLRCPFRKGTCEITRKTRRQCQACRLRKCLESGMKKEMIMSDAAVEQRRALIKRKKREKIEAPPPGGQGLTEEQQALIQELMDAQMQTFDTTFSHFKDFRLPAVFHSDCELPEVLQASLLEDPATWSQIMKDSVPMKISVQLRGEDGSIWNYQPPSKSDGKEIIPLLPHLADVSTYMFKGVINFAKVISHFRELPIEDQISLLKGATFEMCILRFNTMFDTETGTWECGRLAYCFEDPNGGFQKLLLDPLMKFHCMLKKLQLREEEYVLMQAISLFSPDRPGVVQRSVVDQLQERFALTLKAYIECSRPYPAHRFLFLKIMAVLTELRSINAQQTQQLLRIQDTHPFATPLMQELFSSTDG
Chain of Nuclear receptor subfamily 1 group I member 2 (Homo sapiens) (O75469 whole entry, looked up): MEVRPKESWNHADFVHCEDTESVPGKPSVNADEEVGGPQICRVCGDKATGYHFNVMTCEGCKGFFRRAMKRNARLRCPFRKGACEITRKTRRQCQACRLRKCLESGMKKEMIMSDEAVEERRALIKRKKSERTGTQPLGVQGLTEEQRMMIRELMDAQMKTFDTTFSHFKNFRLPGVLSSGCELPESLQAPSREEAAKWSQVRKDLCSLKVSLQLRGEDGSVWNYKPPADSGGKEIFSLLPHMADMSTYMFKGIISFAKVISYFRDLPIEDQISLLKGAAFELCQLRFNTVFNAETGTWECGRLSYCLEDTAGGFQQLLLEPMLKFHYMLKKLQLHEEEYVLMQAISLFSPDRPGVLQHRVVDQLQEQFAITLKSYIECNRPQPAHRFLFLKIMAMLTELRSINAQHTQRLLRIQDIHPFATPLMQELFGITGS
Chain of Cytochrome P450 2C19 (Homo sapiens) (P33261 whole entry, looked up): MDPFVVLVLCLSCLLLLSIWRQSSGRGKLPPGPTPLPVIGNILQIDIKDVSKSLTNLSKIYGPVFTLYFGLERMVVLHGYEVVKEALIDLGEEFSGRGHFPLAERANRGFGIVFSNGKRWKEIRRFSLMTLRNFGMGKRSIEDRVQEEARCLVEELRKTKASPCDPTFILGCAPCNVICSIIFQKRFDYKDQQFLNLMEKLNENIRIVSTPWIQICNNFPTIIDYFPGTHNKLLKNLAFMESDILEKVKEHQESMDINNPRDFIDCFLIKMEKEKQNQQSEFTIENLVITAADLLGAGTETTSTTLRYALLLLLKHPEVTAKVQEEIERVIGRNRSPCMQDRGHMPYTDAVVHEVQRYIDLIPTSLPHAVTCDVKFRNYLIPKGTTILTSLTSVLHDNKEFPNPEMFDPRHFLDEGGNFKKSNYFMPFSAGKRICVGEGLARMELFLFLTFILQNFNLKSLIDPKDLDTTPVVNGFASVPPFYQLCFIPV
Chain of Cytochrome P450 2D6 (Homo sapiens) (P10635 whole entry, looked up): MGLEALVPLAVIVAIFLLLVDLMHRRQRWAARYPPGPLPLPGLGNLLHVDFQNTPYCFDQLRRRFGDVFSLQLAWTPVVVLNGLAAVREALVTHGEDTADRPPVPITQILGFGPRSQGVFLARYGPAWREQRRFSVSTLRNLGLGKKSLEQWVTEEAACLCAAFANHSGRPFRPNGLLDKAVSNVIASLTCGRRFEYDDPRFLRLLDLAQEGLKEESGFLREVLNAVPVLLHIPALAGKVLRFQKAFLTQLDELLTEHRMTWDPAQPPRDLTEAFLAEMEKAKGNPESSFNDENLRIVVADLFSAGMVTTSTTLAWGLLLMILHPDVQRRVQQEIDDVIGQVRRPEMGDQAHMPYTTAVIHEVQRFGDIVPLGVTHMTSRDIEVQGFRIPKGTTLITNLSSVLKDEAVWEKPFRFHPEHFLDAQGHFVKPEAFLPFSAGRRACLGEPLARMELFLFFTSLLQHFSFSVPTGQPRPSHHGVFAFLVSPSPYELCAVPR
Chain of Cytochrome P450 2C9 (Homo sapiens) (P11712 whole entry, looked up): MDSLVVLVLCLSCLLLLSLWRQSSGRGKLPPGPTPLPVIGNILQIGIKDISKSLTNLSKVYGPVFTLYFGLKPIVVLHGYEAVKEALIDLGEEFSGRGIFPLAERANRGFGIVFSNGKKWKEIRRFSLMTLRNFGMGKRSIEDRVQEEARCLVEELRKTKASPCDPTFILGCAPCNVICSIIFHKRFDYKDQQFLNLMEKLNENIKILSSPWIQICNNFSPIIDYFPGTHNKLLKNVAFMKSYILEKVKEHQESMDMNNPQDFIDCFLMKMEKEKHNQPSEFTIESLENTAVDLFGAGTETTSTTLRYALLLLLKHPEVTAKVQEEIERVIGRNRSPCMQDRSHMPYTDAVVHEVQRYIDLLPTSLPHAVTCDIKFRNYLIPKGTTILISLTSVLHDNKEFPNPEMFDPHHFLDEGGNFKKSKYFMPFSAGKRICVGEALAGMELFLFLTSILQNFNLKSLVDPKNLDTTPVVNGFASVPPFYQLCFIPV
Chain of Cytochrome P450 3A4 (Homo sapiens) (P08684 whole entry, looked up): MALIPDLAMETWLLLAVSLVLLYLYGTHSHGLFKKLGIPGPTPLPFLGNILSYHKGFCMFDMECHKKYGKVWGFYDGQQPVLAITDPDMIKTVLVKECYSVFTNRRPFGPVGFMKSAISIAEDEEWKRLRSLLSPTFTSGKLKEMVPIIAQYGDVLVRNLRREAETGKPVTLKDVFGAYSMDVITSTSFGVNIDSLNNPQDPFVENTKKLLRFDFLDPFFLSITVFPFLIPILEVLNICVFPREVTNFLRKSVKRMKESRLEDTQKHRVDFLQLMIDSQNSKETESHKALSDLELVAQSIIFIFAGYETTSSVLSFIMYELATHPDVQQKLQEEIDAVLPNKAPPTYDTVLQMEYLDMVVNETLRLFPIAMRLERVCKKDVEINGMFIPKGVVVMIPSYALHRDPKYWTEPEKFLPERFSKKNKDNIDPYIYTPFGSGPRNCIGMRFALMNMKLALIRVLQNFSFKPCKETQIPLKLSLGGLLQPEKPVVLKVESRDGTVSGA
Chain of Voltage-gated inwardly rectifying potassium channel KCNH2 (Homo sapiens) (Q12809 whole entry, looked up): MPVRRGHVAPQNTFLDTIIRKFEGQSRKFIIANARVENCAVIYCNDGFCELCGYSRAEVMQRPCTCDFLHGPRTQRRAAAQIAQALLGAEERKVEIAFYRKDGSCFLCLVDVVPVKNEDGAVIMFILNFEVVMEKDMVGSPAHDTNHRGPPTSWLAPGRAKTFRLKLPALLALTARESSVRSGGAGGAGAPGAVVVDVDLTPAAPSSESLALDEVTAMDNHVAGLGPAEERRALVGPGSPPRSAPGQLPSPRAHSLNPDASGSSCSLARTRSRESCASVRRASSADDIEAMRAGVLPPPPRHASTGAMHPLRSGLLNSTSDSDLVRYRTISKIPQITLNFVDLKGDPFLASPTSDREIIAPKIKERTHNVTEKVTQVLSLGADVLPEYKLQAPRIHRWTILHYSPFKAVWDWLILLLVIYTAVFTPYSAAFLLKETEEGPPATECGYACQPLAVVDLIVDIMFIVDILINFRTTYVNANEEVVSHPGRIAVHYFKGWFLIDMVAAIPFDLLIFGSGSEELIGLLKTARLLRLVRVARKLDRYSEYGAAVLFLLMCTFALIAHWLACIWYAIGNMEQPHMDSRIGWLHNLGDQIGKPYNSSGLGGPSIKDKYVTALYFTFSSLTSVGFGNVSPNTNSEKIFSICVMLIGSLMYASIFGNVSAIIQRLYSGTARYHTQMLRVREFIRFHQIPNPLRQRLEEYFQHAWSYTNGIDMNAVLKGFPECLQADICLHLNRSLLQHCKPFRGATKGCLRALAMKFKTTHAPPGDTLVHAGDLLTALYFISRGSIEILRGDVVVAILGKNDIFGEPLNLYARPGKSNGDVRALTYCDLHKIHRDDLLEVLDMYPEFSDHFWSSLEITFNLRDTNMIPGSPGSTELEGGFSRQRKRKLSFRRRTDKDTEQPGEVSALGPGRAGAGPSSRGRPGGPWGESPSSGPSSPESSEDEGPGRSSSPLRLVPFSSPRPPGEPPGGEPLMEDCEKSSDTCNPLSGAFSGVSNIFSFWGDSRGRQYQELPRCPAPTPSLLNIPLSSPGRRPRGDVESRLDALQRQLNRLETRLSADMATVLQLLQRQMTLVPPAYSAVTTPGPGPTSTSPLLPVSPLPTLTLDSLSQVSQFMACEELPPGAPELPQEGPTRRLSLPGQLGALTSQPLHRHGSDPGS
Chain of Thyrotropin-releasing hormone receptor (Homo sapiens) (P34981 whole entry, looked up): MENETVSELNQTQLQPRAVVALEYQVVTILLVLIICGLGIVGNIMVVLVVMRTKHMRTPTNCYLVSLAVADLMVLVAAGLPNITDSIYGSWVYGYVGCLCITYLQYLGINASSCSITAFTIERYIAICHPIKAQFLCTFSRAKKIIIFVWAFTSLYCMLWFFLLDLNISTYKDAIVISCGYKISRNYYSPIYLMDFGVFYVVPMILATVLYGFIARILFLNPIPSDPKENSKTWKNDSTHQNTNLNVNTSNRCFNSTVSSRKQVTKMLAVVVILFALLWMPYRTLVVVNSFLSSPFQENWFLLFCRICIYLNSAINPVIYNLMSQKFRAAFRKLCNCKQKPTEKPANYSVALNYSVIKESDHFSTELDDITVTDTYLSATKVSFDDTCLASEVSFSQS

For `Cc1oc(=O)oc1COC(=O)[C@@H]1N2C(=O)[C@@H](NC(=O)[C@H](N)c3ccccc3)[C@H]2SC1(C)C`, the outcome in assay [1] and in assay [5] was inactive. Besides, the Potency result in assay [2], in assay [3], in assay [4], in assay [6], in [7] and in assay [8] was “inactive” each time. In addition, the Potency result in assay [9] and in [10] was “inactive” each time.

Regarding `O=C1NC(=O)c2cccc3cccc1c23`, the outcome in assay [1] was inactive. Moreover, the Potency result in assay [2], in [3], in assay [4], in [6], in assay [7] and in assay [10] was “inactive” throughout. The Potency entry in assay [11] is “inactive”. Further, the Potency in assay [9] is 3.17 µM (active).

For the compound `O=C(c1ccccc1)c1ccc(O)cc1`, the call in assay [1] and in assay [5] was inactive. Further, the Potency result in [2], in assay [3], in assay [6], in assay [13], in [10] and in assay [11] was “inactive” each time. For the same compound, the Potency in assay [12] was 61.8 µM (active); in assay [7], 40.4 µM (active); in assay [8] it was 40.4 µM (active); in assay [9] it was 32.1 µM (active).

Turning to `CC(=O)OCC1=C(C(=O)O)N2C(=O)[C@@H](NC(=O)CSc3ccncc3)[C@H]2SC1`, the compound was classed as inactive in [1]. For the same compound, the Potency entry in assay [2], in assay [3], in assay [4], in assay [6], in assay [9] and in [10] was “inactive” throughout. The max activation in assay [14] was -5.99%. In addition, the Potency in [7] is 11 µM (active).

For the compound `CS(=O)(=O)c1ccc([C@@H](C[C@H]2CCC(=O)C2)C(=O)Nc2cnccn2)cc1Cl`, the outcome in assay [1] and in assay [5] was inactive. For the same compound, the Potency result in assay [2], in [3], in assay [6] and in assay [12] was “inactive” throughout.

Consider `CC[C@H]1OC(=O)[C@H](C)[C@@H](O[C@H]2C[C@@](C)(OC)[C@@H](O)[C@H](C)O2)[C@H](C)[C@@H](O[C@@H]2O[C@H](C)C[C@H](N(C)C)[C@H]2O)[C@](C)(O)C[C@@H](C)CN(C)[C@H](C)[C@@H](O)[C@]1(C)O`, for which the call in [1] and in assay [5] was inactive. In addition, in [2], the Potency is 18.1 µM (active). The Potency result in assay [3], in assay [4], in [6], in [15], in [7] and in assay [8] was “inactive” in each case. Besides, the Potency result in [13], in assay [9] and in [10] was “inactive” in each case.

Take `CC(=O)NNC(C)=O`: the compound was called inactive in assay [1]. The Potency result in [2], in assay [3], in assay [4], in assay [6], in assay [12] and in assay [7] was “inactive” throughout. The Potency result in [8], in assay [9], in [10] and in assay [11] was “inactive” throughout.

Turning to `CCCCCCCC/C=C\CCCCCCCC(=O)OCCO`, the compound was called inactive in assay [1] and in assay [5]. Further, the Potency entry in assay [2], in assay [3], in assay [4], in assay [6] and in assay [10] was “inactive” each time. In addition, the Potency was 52.9 µM (active) in assay [8], 18.8 µM (active) in assay [13] and 13.3 µM (active) in assay [11].

For the compound `CC(C(=O)O)c1ccc(C(=O)c2cccs2)cc1` (configuration not stated), the compound was called inactive in assay [1] and in assay [5]. For the same compound, the Potency result in assay [2], in assay [3], in assay [4], in [6], in assay [7] and in assay [10] was “inactive” each time. For the same compound, in assay [11], the Potency entry was “inactive”. The max activation in assay [14] is -2.97%. Besides, the Potency in assay [13] was 7.76 µM (active).

For the compound `CCOC(=O)c1c(N)sc2c1CCN(Cc1ccccc1)C2`, in [1], the outcome was inactive. Besides, the Potency result in assay [2], in assay [3], in assay [4], in assay [6], in assay [12] and in assay [15] was “inactive” each time. Further, the max activation in [14] was -1.17%. Moreover, the Potency in assay [7] was 0.0219 µM (active); in [8], 0.871 µM (active); in assay [13], 3.47 µM (active); in assay [9], 15.5 µM (active).

For `CC(=O)C(=O)CC(C)C`, the compound was called inactive in [1]. For the same compound, the Potency result in assay [2], in assay [3], in [4], in assay [6], in assay [12] and in assay [7] was “inactive” throughout. Further, the Potency result in [10] and in [11] was “inactive” each time. For the same compound, the Potency in assay [8] was 35.4 µM (active).
